{"source": "ChEMBL document CHEMBL3988442", "about": "“University of Dundee, Small-Polar-MMV Screening Library” (2021)", "note": "Screen size: about 48,000 compounds; about 13,000 (27%) showed an effect of 50% or more. This is one part of the list.", "data": [{"tested_on": "Wolbachia pipientis", "experiment": "Anti-Wolbachia Cell-Based Screen", "assay_type": "functional", "parameters": "scale not given: in the data most compounds retested in dose-response had high values", "conditions": "5 µM", "units": {"Percent Effect": "%"}, "values": [{"smiles": "CC(C)c1n[nH]c(C2CN(Cc3ccno3)CCO2)n1", "note": "(stereo not drawn)", "Percent Effect": 2.718}, {"smiles": "COCCOc1ccc(NC(=O)N(CC2CCOC2)C2CC2)cn1", "note": "(stereo not drawn)", "Percent Effect": -6.429}, {"smiles": "CCCN1CCN(C(=O)CCn2nc(C(F)(F)F)c(Br)c2C)CC1", "Percent Effect": 94.07}, {"smiles": "CCc1csc(C2CCCN(C(=O)CCn3cc(C)cn3)C2)n1", "note": "(stereo not drawn)", "Percent Effect": -1.231}, {"smiles": "N#Cc1cccc(CN2CC3(CCCCN3c3cccnc3)CC2=O)c1.O=C(O)C(F)(F)F", "note": "(stereo not drawn)", "Percent Effect": 9.304}, {"smiles": "N#CCc1ccc(OCC(=O)N2CCCC(n3cccn3)C2)cc1", "note": "(stereo not drawn)", "Percent Effect": -0.2298}, {"smiles": "CNC(=O)C1(C)CCCN1Cc1cnn(C)c1C", "note": "(stereo not drawn)", "Percent Effect": 106.7}, {"smiles": "CC(C)NC(=O)[C@@H]1C[C@H](N)CN1C(=O)c1cc2c([nH]c1=O)CCCC2", "Percent Effect": 1.783}, {"smiles": "Cc1cc(C)n(CC2CCCN2CCCc2nc3ccccc3o2)n1", "note": "(stereo not drawn)", "Percent Effect": 125.1}, {"smiles": "O=C(CN1CCCc2c(F)cc(Br)cc21)N1CCN(C(=O)C2CC2)CC1", "Percent Effect": 3.977}, {"smiles": "COc1ccnc(N(C)Cc2ccccc2OC(F)(F)F)n1", "Percent Effect": -0.2691}, {"smiles": "CCN(CC(C)C#N)C(=O)c1cccc(COc2ccc(C)nc2)c1", "note": "(stereo not drawn)", "Percent Effect": 11.78}, {"smiles": "CCc1nc(C2CCCN(C(=O)C3=NN(CC)C(=O)CC3)C2)no1", "note": "(stereo not drawn)", "Percent Effect": 20.67}, {"smiles": "Cc1ccccc1-n1cc(CNc2ncnc3c2CCNCC3)cn1", "Percent Effect": 113.8}, {"smiles": "CC(C)c1nccn1-c1nccnc1C1CCCN1Cc1ccccc1", "note": "(stereo not drawn)", "Percent Effect": 124.1}, {"smiles": "CCc1ccc(C(=O)Nc2ccc(CC3CC(=O)NC3=O)cc2)cc1", "note": "(stereo not drawn)", "Percent Effect": -15.63}, {"smiles": "CCOc1ccc(C#N)cc1NCC(=O)NC1(C#N)CCCC1", "Percent Effect": 87.98}, {"smiles": "CCN(Cc1nc2c(cnn2C)c(=O)[nH]1)c1ccccc1C", "Percent Effect": -6.85}, {"smiles": "Cc1ccc(NC2CCN(C(=O)c3cscn3)CC2)nn1", "Percent Effect": 107.8}, {"smiles": "CCc1nsc(NC2CC(=O)N(C(C)(C)C)C2)n1", "note": "(stereo not drawn)", "Percent Effect": -4.433}, {"smiles": "N#CC1(NC(=O)CN2CCc3c(ncn3C3CC3)C2)CCCC1", "Percent Effect": -4.395}, {"smiles": "CCc1nc(NS(=O)(=O)c2ccc(F)cc2C)no1", "Percent Effect": -5.54}, {"smiles": "CCN(CC)[C@@H]1CN(Cc2nccn2C)[C@@H]2CCCO[C@H]12.O=C(O)C(F)(F)F.O=C(O)C(F)(F)F.O=C(O)C(F)(F)F", "Percent Effect": -9.914}, {"smiles": "Cc1cc(N2CCC(CO)(CC3CCCCO3)CC2)c2ccccc2n1", "note": "(stereo not drawn)", "Percent Effect": -1.662}, {"smiles": "O=C(CC(F)(F)F)NCC(O)c1ccc2ccccc2c1", "note": "(stereo not drawn)", "Percent Effect": -2.994}, {"smiles": "COc1ccc(CN2C[C@@H](CN(C)C)[C@@H](CO)C2)cc1CN1CCCC1", "Percent Effect": 7.819}, {"smiles": "Cc1cccc(NC(=O)Cn2ncc(SCC(N)=O)c(Cl)c2=O)c1C", "Percent Effect": -8.805}, {"smiles": "Cc1cccc(NC2CCN(C(=O)Nc3ccccn3)CC2)n1", "Percent Effect": 83.84}]}]}
